High-throughput results (PubChem)
LYPLA1 counter: LYPLA1 (human) inhibition in PME1 counter-screen | AID 2174 | recombinant LYPLA1, FP-Rh probe fluorescence polarization | inhibition, % at 5.9 µM | O75608 | hit rate 0.16% among 320,000;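 active = inhibition above the mean of all tested compounds plus 3 SD, set per campaign, cut at about 14% in these data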;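 also: inhibitors block serine hydrolase probe labeling of LYPLA1 so polarization falls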
PME-1 primary: PME-1 (human) inhibition | recombinant PME-1, FP-Rh probe fluorescence polarization | AID 2130 | inhibition, % at 5.9 µM | hit rate 0.53% among 320,000;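 active = inhibition above the campaign mean of all compounds plus 3 SD, cut at about 26% in these data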;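 also: competitive labeling of PME-1 active site by serine hydrolase directed probe; inhibitors block probe labeling so polarization falls and inhibition rises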
GSTO1 counter: counter-screen for RBBP9 inhibitors: inhibitors of human GSTO1 | P78417 | recombinant GSTO1, activity-based probe fluorescence polarization | inhibition, % at 5.96 µM | hit rate 1.1% among 300,000 | AID 1974;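 active = inhibition above the campaign mean inhibition plus 3 SD, cut at about 35% in these data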
Target sequence (P78417 whole entry, looked up): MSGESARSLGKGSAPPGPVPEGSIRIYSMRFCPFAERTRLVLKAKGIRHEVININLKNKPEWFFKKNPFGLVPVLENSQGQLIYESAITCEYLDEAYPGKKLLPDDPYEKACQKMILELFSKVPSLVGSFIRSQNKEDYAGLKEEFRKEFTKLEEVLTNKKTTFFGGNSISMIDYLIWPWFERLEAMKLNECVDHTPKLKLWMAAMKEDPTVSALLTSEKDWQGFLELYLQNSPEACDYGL
PAD4 inh: inhibitors of human PAD4; hit rate 0.41% among 330,000; recombinant PAD4, RCA probe fluorescence polarization; inhibition, % at 6.36 µM; AID 485272; Q9UM07;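 active = percent inhibition above a cutoff equal to the mean of all tested compounds plus 3 SD, cut at about 15% in these data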
LYPLA2 inh: LYPLA2 (human) inhibition in PME1 counter-screen | recombinant LYPLA2, FP-Rh probe fluorescence polarization | inhibition, % at 5.9 µM | hit rate 0.38% among 320,000 | AID 2177;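 active = inhibition above the screen-wide mean plus 3 SD, limit set per campaign, cut at about 26% in these data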
Fam108B inh: blocks mouse Fam108B hydrolase in RBBP9 counter-screen; recombinant Fam108B, FP-Rh probe fluorescence polarization; inhibition, % at 9.51 µM; hit rate 0.33% among 300,000;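 active = inhibition above the screen mean inhibition plus 3 SD, computed separately per campaign, cut at about 18% in these data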;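 also: inhibitors lower polarization as less probe binds the enzyme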
PAD4 confirm: PAD4 (human) inhibition, confirmed; shares compounds with PAD4 inh; AID 488796; inhibition, % at 6.36 µM; hit rate 28% among 1,200; recombinant PAD4, RCA probe fluorescence polarization;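 active = mean inhibition across replicates above the hit cutoff set by the earlier primary screen, cut at about 15% in these data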;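 also: inhibitors block active-site labeling by the probe so polarization falls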
Each line names hits and unclear results; the compound was inactive in the other large screens (follow-up assays come after a bar, where shown). The list is not random: actives were taken first. Their share in the collection is about 1.8%.

COc1cc(/C=C/c2nc3ccccc3c(=O)n2-c2ccc(O)cc2)ccc1O	none
CC/C(CC(c1ccccc1)c1c(O)c2ccccc2oc1=O)=N\NC(N)=S (stereo not drawn)	none
O=C1NCCN2CCCC12 (stereo not drawn)	LYPLA2 inh 30.4
O=c1cc(C2CCNCC2)[nH][nH]1	PAD4 inh 37 | PAD4 confirm inactive
COc1ccc(OC)c(N2C(=O)CC(=O)NC2=O)c1	none
COC(=O)C1=C(c2cccc(OC)c2OC)C[C@@H]2CC[C@H]1N2C(=O)NCc1ccc(F)cc1	PAD4 inh 28 | PAD4 confirm inactive
CN1/C(=C\C=Nc2ccccc2)C(C)(C)c2ccccc21	none
C=CCn1c(O)c(C(C)=Nc2ccc(N(C)C)cc2)c(=O)[nH]c1=O	none
O=C1CC(c2cccnc2)=NN1c1ccccc1	PAD4 inh 52 | PAD4 confirm inactive
CCC(C)n1c(O)c(C=Nc2cccc(C(F)(F)F)c2)c(=O)[nH]c1=S (stereo not drawn)	PAD4 inh 22 | PAD4 confirm inactive
CC1(C)NC(=O)[C@H]2CCCN21	none
CCOc1cccc(OCC)c2c(C)[n+](CC3CCCO3)c(C)c1-2 (stereo not drawn)	PAD4 inh 15 | PAD4 confirm inactive
CCN(CCO)c1ccc(N=Cc2c(O)n(C)c(=S)[nH]c2=O)cc1	GSTO1 counter 48, PAD4 inh 40 | PAD4 confirm inactive
CCOP(=O)(OCC)C(O)c1ccc(OC)cc1 (stereo not drawn)	none
O=c1c2ccccc2[se]n1-c1ccccc1	PAD4 inh 75 | PAD4 confirm 80
Cc1nc2ccccc2c(=O)n1-c1ccc(Br)cc1[N+](=O)[O-]	none
Nc1cc(Cl)c2nonc2c1[N+](=O)[O-]	none
